What all share (test): NCI-60 one-dose screen, 48 h (100 = growth as untreated, 0 = no growth, -100 = all killed)
Common to all, as to conditions: 10 µM unless noted

The test system of test [1] is DU-145 prostate.
In test [2] the test system is K-562 leukemia.
Test [3] relates to MALME-3M melanoma.
Test [4] deals with MDA-MB-231 breast.
In test [5] the test system is RXF 393 renal.
The test system of test [6] is SF-268 CNS.
Test [7] relates to SF-295 CNS.
Test [8] deals with SF-539 CNS.
Test [9] has as its system UACC-257 melanoma.
The test system of test [10] is M14 melanoma.
For test [11], the system named is HCT-15 colon.
Test [12] has as its system HT29 colon.
Test [13] relates to SNB-75 CNS.
The subject of test [14] is SNB-19 CNS.
Test [15] concerns U251 CNS.
The subject of test [16] is PC-3 prostate.
The test system of test [17] is SK-MEL-5 melanoma.
Test [18] relates to UACC-62 melanoma.
Test [19] deals with LOX IMVI melanoma.
The test system of test [20] is SK-MEL-28 melanoma.

Compounds without any hit were thinned out: in the full panel of roughly 83,000, 20% have a hit.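 For each line, cells grew in 96-well plates with the test compound present at a single concentration for 48 hours.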 A number with no mark means an inactive call. Active and inactive are the calls of the source. Rule for the calls: active = growth percent below 10; inactive = the rest.

With `COc1ccc(C(=O)CSc2nnc(-c3cc(-c4ccccc4)nc4ccccc34)o2)cc1`, the growth is 110% in test [1]; 103% in test [2]; 96.7% in test [3]; 98.7% in test [4]; 122% in [5]; 100% in test [6]. Moreover, the growth in test [7] is 102%; in test [8], 106%; in [9], 105%; in test [10], 105%; in test [11] it was 103%; in [12] it was 113%. The growth in [13] was 102%; in [14] it was 94.3%; in [15] it was 103%; in [16] it was 105%; in test [17] it was 105%; in test [18], 98%. The growth in test [19] was 101%; in test [20] it was 109%.

With `Cc1ccc(Oc2c(/C=N/NC(=O)Cn3c(=O)sc4ccccc43)c(C)nn2-c2ccccc2)cc1`, the growth in test [1] is 78.1%; in test [2], 27.2%; in [3], 66.5%; in [4], 72.2%; in [5], 72.9%; in test [6], 53.3%. Besides, the growth in test [7] was 42.1%; in [8], 75.2%; in [9] it was 73.2%; in [10], 59.2%; in test [11], 42.2%; in test [12], 31.3%. Besides, the growth in [13] was 53.4%; in [14] it was 61.5%; in test [15] it was 42.9%; in [16], 35.8%; in test [17], 37.7%; in [18], 52.7%. The growth in test [19] is 64.7%; in test [20], 93.5%.

As to `CC1(C)C(=NO)C(C)(C)C1=NO`, the growth in [1] was 114%; in test [2] it was 98.8%; in test [3], 116%; in test [4], 123%; in test [5], 112%; in [6] it was 103%. The growth was 108% in [7]; 117% in [8]; 95.4% in test [9]; 99.5% in [10]; 102% in test [11]; 105% in test [12]. Also, the growth was 96.5% in [13]; 107% in test [14]; 113% in test [15]; 90.7% in test [16]; 103% in test [17]; 109% in [18]. For the same molecule, the growth is 108% in test [19] and 113% in [20].

`CNC(=O)c1cc(Oc2cccc3nc(NC(=O)Nc4cc(C(F)(F)F)cc(C(F)(F)F)c4)ccc23)ccn1`: the growth in test [1] is 45.4%; in test [2] it was 71.9%; in test [3] it was 21.3%; in [4], 23.3%; in test [5] it was 27.5%; in test [6] it was 36.1%. Besides, the growth in test [7] is 30.3%; in [8] it was 38.9%; in test [9] it was 57.7%; in test [10], 35.5%; in test [11] it was 71.1%; in test [12], 16%. Moreover, the growth is -23.7% (active) in test [13]; 38.8% in [14]; -34.9% (active) in test [15]; 52.8% in test [16]; 59.9% in test [17]; 41.4% in test [18]. Further, the figures for the growth in test [19] and in test [20] were 12.7% and 33.2%, respectively.

For `O=C(CCCCCCSc1nc(-c2ccc(Cl)cc2)cc(-c2ccc(Cl)cc2)n1)NO`, the growth in test [1] was 22.4%; in [2], 24.4%; in test [3], 15%; in test [4], 61.1%; in [5], 2.65% (active); in test [6], 30.4%. In addition, the growth in test [7] was 52.6%; in test [8] it was 28.4%; in test [9] it was 31.5%; in test [10], 31.7%; in test [11], 23.6%; in test [12], 20.4%. Further, the growth in test [13] was 57.7%; in test [14], 37.3%; in [15] it was 16.6%; in test [16] it was 42.8%; in test [17] it was 5.66% (active); in [18] it was 16.1%. Besides, the growth in test [19] is 2.18% (active); in test [20], 57.8%.

Regarding `COCc1nc2ccccc2[nH]1`, the growth is 113% in [1]; 99% in test [2]; 98.7% in test [3]; 100% in [4]; 117% in test [5]; 108% in test [6]. For the same molecule, the growth in test [7] is 95.1%; in test [8] it was 92.8%; in test [9], 104%; in test [10] it was 100%; in test [11] it was 97.7%; in test [12] it was 104%. Moreover, the growth in test [13] was 95.8%; in [14], 101%; in test [15] it was 98.3%; in test [16], 104%; in test [17] it was 99.5%; in test [18], 99.1%. The results for the growth in [19] and in test [20] were 99.3% and 98.8%, respectively.

`C=C(C)[C@@H]1CC[C@]2(C(N)=O)CC[C@]3(C)[C@H](CC[C@@H]4[C@@]5(C)C/C(=C/c6cccnc6)[C@H](O)C(C)(C)[C@@H]5CC[C@]43C)[C@@H]12`: the growth in test [1] was 38.2% [100 µM]; in test [2], 5.36% [100 µM] (active); in [3] it was 5.89% [100 µM] (active); in test [4], 28.9% [100 µM]; in test [5] it was 13.4% [100 µM]; in test [6] it was 45.6% [100 µM]. Moreover, the growth is 23.9% [100 µM] in [7]; 25.1% [100 µM] in [8]; 38% [100 µM] in test [9]; 33.8% [100 µM] in test [10]; 18.7% [100 µM] in test [11]; -20.5% [100 µM] (active) in test [12]. Besides, the growth in test [13] was 47.1% [100 µM]; in test [14], 39% [100 µM]; in test [15], 24.6% [100 µM]; in test [16] it was 21.1% [100 µM]; in test [17], -78.1% [100 µM] (active); in [18], 24.8% [100 µM]. Further, the growth is -35.9% [100 µM] (active) in test [19] and 26.5% [100 µM] in test [20].

(Values after PubChem BioAssay (NCI).)
